Experimental data as given in PubChem BioAssay (NCI).
About 83,000 compounds went through this panel and 20% of them were active in at least one assay; those are over-represented in the sample as a whole.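 Step 1: grow cells in 96-well plates. Step 2: add test compound at a single concentration. Step 3: incubate 48 h. Step 4: record percent growth.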 Values without a mark were called inactive. The source made the active and inactive calls. The calls were made as follows: active = growth percent below 10; inactive = the rest.

Assays:
Assay in all cases: NCI-60 one-dose screen, 48 h (100 = growth as untreated, 0 = no growth, -100 = all killed)
Conditions in all cases: 10 µM unless noted
NCI-H23 lung = test system: NCI-H23 lung
NCI-H226 lung = test system: NCI-H226 lung
NCI-H322M lung = test system: NCI-H322M lung
HOP-62 NSCLC = test system: HOP-62 NSCLC
NCI-H460 lung = test system: NCI-H460 lung
HOP-92 NSCLC = test system: HOP-92 NSCLC
A549/ATCC NSCLC = test system: A549/ATCC NSCLC
786-0 renal = test system: 786-0 renal
COLO 205 colon = test system: COLO 205 colon
DU-145 prostate = test system: DU-145 prostate
K-562 leukemia = test system: K-562 leukemia
MALME-3M melanoma = test system: MALME-3M melanoma
MDA-MB-231 breast = test system: MDA-MB-231 breast
RXF 393 renal = test system: RXF 393 renal
SF-268 CNS = test system: SF-268 CNS
SF-295 CNS = test system: SF-295 CNS
SF-539 CNS = test system: SF-539 CNS
UACC-257 melanoma = test system: UACC-257 melanoma
M14 melanoma = test system: M14 melanoma
NCI-H522 lung = test system: NCI-H522 lung

| Compound | growth (NCI-H23 lung) | growth (NCI-H226 lung) | growth (NCI-H322M lung) | growth (HOP-62 NSCLC) | growth (NCI-H460 lung) | growth (HOP-92 NSCLC) | growth (A549/ATCC NSCLC) | growth (786-0 renal) | growth (COLO 205 colon) | growth (DU-145 prostate) | growth (K-562 leukemia) | growth (MALME-3M melanoma) | growth (MDA-MB-231 breast) | growth (RXF 393 renal) | growth (SF-268 CNS) | growth (SF-295 CNS) | growth (SF-539 CNS) | growth (UACC-257 melanoma) | growth (M14 melanoma) | growth (NCI-H522 lung) |
| --- | --- | --- | --- | --- | --- | --- | --- | --- | --- | --- | --- | --- | --- | --- | --- | --- | --- | --- | --- | --- |
| Cc1n(Cc2ccc3ccccc3n2)cc[n+]1Cc1ccc2ccccc2c1 | 2.01% (active) | 12.7% | 26% | 13.3% | 10.2% | -6.1% (active) | 33.5% | 63.3% | -38.4% (active) | 26.6% | 11.5% | -30.2% (active) | 2.1% (active) | 9.37% (active) | 20.8% | 9.7% (active) | 14.3% | -15.1% (active) | 18.2% | – |
| Nc1cc2nc3ccccc3oc-2cc1=O | -33.2% (active) | 67.4% | 108% | 25.4% | -28.7% (active) | 112% | -42.4% (active) | 81.9% | -74.9% (active) | -97.1% (active) | 10.6% | -45.8% (active) | 59.8% | 81.1% | 38.5% | -11.1% (active) | -20% (active) | 31.7% | -83.6% (active) | – |
| NC(=Nc1ccccc1)SCCCSC(N)=Nc1ccccc1 | 92.6% | 93.6% | 81.8% | 96.5% | 100% | 41.6% | 89.5% | 102% | 78.7% | 95.7% | 75% | – | 79.5% | 99.5% | 95.6% | – | 93.6% | 108% | 95.6% | – |
| C/C(=C\C(=N\N=C(N)N)c1ccc(Cl)cc1)c1ccc(Cl)cc1 | -71.5% (active) | -69.6% (active) | -36% (active) | -86.3% (active) | -66.8% (active) | -77% (active) | -81.3% (active) | -70.3% (active) | -90.2% (active) | -91.4% (active) | -51.7% (active) | -64.6% (active) | -73.1% (active) | -95.8% (active) | -89.2% (active) | – | -73.7% (active) | -72.5% (active) | -79.7% (active) | – |
| COc1cc(/C=C/C(=O)c2ccc(NC(=O)CSc3nnc(-c4ccc(Cl)cc4)n3-c3ccccc3)cc2)cc(OC)c1OC | 55.9% | 82% | 96.5% | 96.5% | 80% | 97.9% | 69.8% | 79% | 79.8% | 80% | 44.3% | 101% | 54.9% | 55.5% | 77.6% | – | 91.3% | 73.6% | 76.1% | – |
| CCCCNCCC(O)c1cc2ccc(C(F)(F)F)cc2c2cc(C(F)(F)F)ccc12 (stereo not given) | -75.3% (active) | -70.7% (active) | -37.6% (active) | -91.3% (active) | -74.5% (active) | -80.6% (active) | -87.5% (active) | -85.3% (active) | -88.6% (active) | -93.4% (active) | -72.1% (active) | -59.5% (active) | -73.3% (active) | -90.8% (active) | -88% (active) | – | -81.8% (active) | -75.5% (active) | -84.6% (active) | – |
| COC(=O)c1cc2oc(/C=N/NC(=O)c3cc4oc(-c5cccc(C(F)(F)F)c5)cc4[nH]3)cc2n1Cc1ccccc1 | 93.1% | 109% | 88% | -2.75% (active) | 107% | 78.1% | 20.6% | – | 118% | 111% | 91.3% | 6.57% (active) | 104% | – | 84.8% | – | 92.4% | -29.3% (active) | 121% | – |
| COc1ccc(C2CC(c3ccc(Nc4ccnc5cc(Cl)ccc45)cc3)=NN2c2ccccc2)cc1 (stereo not given) | 97.7% | 102% | 100% | 106% | 85.6% | 68.5% | 85.8% | 100% | 86.5% | 105% | 67.9% | 94.4% | 103% | 109% | 108% | 107% | 88.2% | 97.4% | 99.6% | – |
| Cn1c(=O)c2c3c(oc2c2ccccc21)C(=O)c1ccccc1C3=O | 78.3% | 73.2% | 96.2% | 81.8% | 78.5% | 101% | 81.7% | 107% | 74.5% | 91% | 68.8% | 113% | 11.5% | 101% | 95.3% | – | 97.2% | 106% | 85.6% | – |
| Clc1ccc(Nc2ncnc3c2sc2ncccc23)cc1 | 3.68% (active) | 31.5% | 45.9% | 15.7% | 10.3% | 50.4% | 27.9% | 13.6% | 30.2% | 20.2% | 46.6% | 65.6% | 63.9% | 32.9% | 23% | 19.1% | 6.42% (active) | 41.6% | -21.5% (active) | – |
| CCNC(=S)N(Cc1ccccc1)Cc1ccccc1 | 110% | 114% | 104% | 94.5% | 131% | 76.7% | 98.4% | 107% | 132% | 124% | 100% | 105% | 116% | 126% | 116% | – | 104% | 98.7% | 108% | – |
| COc1ccc(-c2nsc3c2NC(=O)CC3c2cccc(F)c2)cc1 (stereo not given) | 59% | 76.5% | 53.6% | 60.2% | 10.4% | 52.7% | 34.3% | 80% | 25.8% | 53.7% | 13.9% | 42.7% | 44.7% | 50.9% | 62% | 61.5% | 54.7% | 65.7% | 32.6% | – |
| COc1ccc(-c2oc(=O)ccc2-c2cc(OC)c(OC)c(OC)c2)cc1F | 81.4% | 82.9% | 95.4% | 67.3% | – | 62.6% | 27.8% | 75.2% | 57.5% | 109% | 26.7% | 68.9% | 77.3% | 90.9% | 95.3% | 62.4% | 80.4% | 66.4% | – | 50.8% |
| Nc1nc(N)c2cc(CNc3ccc(Cl)c(Cl)c3)ccc2n1 | 42.8% | 45.2% | 29.5% | 43.1% | -48.8% (active) | -5.15% (active) | 17.7% | 9.65% (active) | -79.7% (active) | 44.6% | -72.3% (active) | 47.1% | -23.9% (active) | 26.5% | 35% | – | 23.7% | 32.4% | -69.7% (active) | – |
| Cc1cc(C)c2c(n1)sc1c(Nc3ccc(Cl)cc3Cl)ncnc12 | 19% | 36.2% | 43.9% | 2.53% (active) | 9.44% (active) | 36.2% | 26.2% | 10.9% | 23.3% | 20.3% | 42.9% | 53.4% | 58.7% | 28.8% | 17.9% | 14.3% | 4.9% (active) | 36.4% | -34.3% (active) | – |
| COC(=O)/C=C/c1cc(OC(C)=O)c2c(c1)[C@@H](C(=O)OC)[C@H](c1ccc(OC(C)=O)c(OC(C)=O)c1)O2 | 20.7% | -7.97% (active) | 60% | 24% | 11.4% | 12.9% | 20.6% | 21.5% | 47.1% | -9.78% (active) | 8.05% (active) | 48.7% | 14.1% | 37.1% | 24.2% | 23.9% | -23.9% (active) | 48.3% | 2.76% (active) | – |
| COc1ccc2c(c1)N(CCO)C1=C(C(=O)OC1)C2c1cccc(Br)c1 (stereo not given) | 29.2% | -5.22% (active) | 29% | 29.4% | 2.07% (active) | 42.7% | 16.4% | 21.4% | -47.2% (active) | -27.2% (active) | 13.6% | – | -10.6% (active) | 44.4% | 25% | -19.4% (active) | -6.97% (active) | 60% | 8.81% (active) | – |
